# Reference: PubChem BioAssay (NCI)
# This is part of a sample that, as a whole, favours compounds with a hit. Of some 83,000 tested, about 20% had one in any assay.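 Results are percent growth after 48 hours of single-concentration exposure. 100 means growth as in untreated cells, lower positive values show inhibition; negative values down to -100 show cell death.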 Values without a mark were called inactive. Active and inactive are the calls of the source. How the source made its calls: active means growth percent below 10; inactive means the rest.
# How the values were obtained:
# Test in all cases: NCI-60 one-dose screen, 48 h (100 = growth as untreated, 0 = no growth, -100 = all killed)
# Details in all cases: 10 µM unless noted
# [1] = system: DU-145 prostate
# [2] = system: K-562 leukemia
# [3] = system: MALME-3M melanoma
# [4] = system: MDA-MB-231 breast
# [5] = system: RXF 393 renal
# [6] = system: SF-268 CNS
# [7] = system: SF-295 CNS
# [8] = system: SF-539 CNS
# [9] = system: UACC-257 melanoma
# [10] = system: M14 melanoma
Compound,growth [1],growth [2],growth [3],growth [4],growth [5],growth [6],growth [7],growth [8],growth [9],growth [10]
C#Cc1cccc(Nc2ncnc3cc(OC)c(OCCCCCCC(=O)NO)cc23)c1,0.81% (active),5.48% (active),2.19% (active),-16.8% (active),-49.5% (active),-3.98% (active),-53.6% (active),-1.18% (active),-47.3% (active),2.66% (active)
N#CC[C@H](C1CCCC1)n1cc(-c2ncnc3[nH]ccc23)cn1,62.8%,70.4%,97%,60.4%,15.9%,59.8%,76.6%,67.4%,78.9%,77.9%
Nc1c(Cl)cccc1[N+](=O)[O-],111%,101%,96.7%,99.3%,115%,105%,107%,108%,108%,108%
O=C(Cn1ccc2ccccc21)Nc1ccc(-c2nc3ccccc3s2)cc1,101%,103%,108%,108%,113%,96.6%,103%,102%,100%,108%
Cc1ccc(-[n+]2c3cc(N)c(C)cc3nc3cc(C)c(Nc4ccccc4)cc32)cc1,-79.3% (active),-22.7% (active),-58% (active),-70% (active),-98.7% (active),-88.6% (active),-39.2% (active),-77% (active),-48.8% (active),-93.3% (active)
COc1cccc(NC(=O)Nc2ccc(Nc3ncnc4sc5c(c34)CCN(C(=O)CCl)C5)cc2)c1,118%,91.3%,116%,92.7%,99.1%,91.3%,98.1%,106%,93.4%,101%
Cn1cnc2c(F)c(Nc3ccc(Br)cc3F)c(C(=O)NOCCO)cc21,64.2%,49.4%,-2.35% (active),34.9%,19.5%,70.8%,76.3%,62.6%,-25.8% (active),2.5% (active)
COC(=O)[C@@H](NC(=O)[C@@H](OC)[C@@H]1Cc2cc3cc(OC4CC(OC5CC(O)C(O)C(C)O5)C(O)C(C)O4)c(C)c(O)c3c(O)c2C(=O)[C@H]1OC1CC(OC2CC(OC3CC(C)(O)C(O)C(C)O3)C(O)C(C)O2)C(O)C(C)O1)C(C)C (stereo not given in full),7.21% (active),5.81% (active),-12.3% (active),10.9%,-68% (active),6.33% (active),-32.5% (active),-22.4% (active),3.21% (active),5.18% (active)
CN(C[C@@H]1COCCO1)S(=O)(=O)Nc1ccc2ccc3ncc(-c4cnn(C)c4)cc3c(=O)c2c1,44%,39.5%,46%,49.5%,-2.79% (active),35%,19.3%,0.172% (active),69.3%,35.3%
S=C(NCc1ccc2c(c1)OCO2)N1CCN(c2ncnc3c2oc2ccccc23)CC1,35.4%,19.4%,51.1%,57.1%,50.7%,42.2%,26.4%,39.7%,9.31% (active),35.2%
CNC(=O)c1ccccc1Nc1nc(Nc2ccc3c(c2OC)CCC[C@H](N2CCN(CCO)CC2)C3)ncc1Cl,18.7%,-43.9% (active),-52.1% (active),-19.4% (active),-23.3% (active),17.3%,-63.7% (active),-41.7% (active),-75.8% (active),-69% (active)
COc1ccc(C(=O)N2c3ccccc3Sc3ccccc32)c(F)c1,5.05% (active),12.7%,46.6%,52.5%,-23.1% (active),53.1%,8.85% (active),-15.8% (active),67.1%,2.04% (active)
CCN1CCN(Cc2ccc(-c3cc4c(N[C@H](C)c5ccccc5)ncnc4[nH]3)cc2)CC1,40.5%,5.11% (active),1.62% (active),30.3%,26.4%,52%,68.8%,60.5%,-5.38% (active),7.83% (active)
Cn1ccnc1C(=O)/C=C/c1ccc(CC(=O)Nc2ccc(C(F)(F)F)cc2)cc1,7.72% (active),6.29% (active),77.5%,8.95% (active),-1.43% (active),16.4%,7.9% (active),-36.8% (active),77.9%,21.3%
CC[C@@H]1C(=O)N(C)c2cnc(Nc3ccc(C(=O)NC4CCC(N5CCN(CC6CC6)CC5)CC4)cc3OC)nc2N1C(C)C (stereo not given in full),14.6%,-6.16% (active),-80.6% (active),5.19% (active),-30.4% (active),11.2%,-36.2% (active),-85.7% (active),-67.3% (active),-57.7% (active)
CO[C@H]1C[C@@H]2CC[C@@H](C)[C@@](O)(O2)C(=O)C(=O)N2CCCC[C@H]2C(=O)O[C@H]([C@H](C)C[C@@H]2CC[C@@H](OCCO)[C@H](OC)C2)CC(=O)[C@H](C)/C=C(\C)[C@@H](O)[C@H](OC)C(=O)[C@H](C)C[C@H](C)\C=C/C=C/C=C/1C,50.8%,42.9%,36.6%,63.1%,5.21% (active),51.6%,26.3%,41.8%,61%,62.2%
COc1cc(Nc2c(C#N)cnc3cc(OCCCN4CCN(C)CC4)c(OC)cc23)c(Cl)cc1Cl,46%,22.7%,1.06% (active),62.3%,59%,70.5%,83.7%,94.4%,-8.01% (active),13%
COc1c(OCCCN2CCOCC2)ccc2c3n(c(=NC(=O)c4cnc(N)nc4)nc12)CCN3,21.8%,21.8%,-21.2% (active),17.1%,-40.7% (active),24.6%,-15.4% (active),-51.5% (active),-13.8% (active),10.4%
CCn1cc(-c2ccnc3[nH]c(-c4cccc(CN(C)C)c4)cc23)c(-c2ccc(NC(=O)N(C)C)cc2)n1,40.2%,1.59% (active),46.9%,14%,-24.8% (active),33.5%,16.1%,5.58% (active),40.8%,21.4%
CN1CCN(c2nc(C3=C(c4c[nH]c5ccccc45)C(=O)NC3=O)c3ccccc3n2)CC1,90.5%,66.5%,-12.8% (active),70.6%,120%,95.1%,98.7%,92.2%,-20% (active),12.2%
NC(=O)c1c(OCc2c(F)cc(Br)cc2F)nsc1NC(=O)NCCCCN1CCCC1,22.6%,-46.8% (active),-79.8% (active),-38.1% (active),-81.9% (active),11.7%,-81% (active),-92% (active),-80.3% (active),-76.1% (active)
CSc1nc2ncncc2[nH]1,112%,93.9%,111%,99.3%,45.4%,105%,81%,89.6%,114%,90.7%
c1cc(OCCN2CCCCC2)cc(-c2n[nH]c3ccc(-c4ncn[nH]4)cc23)c1,62.4%,36.9%,13.5%,54.7%,90.3%,77.8%,92.3%,49.4%,70.8%,22.9%
CN1CCN(CCCOc2cccc3nc(Nc4ccc(Cl)c(C(F)(F)F)c4)ccc23)CC1,4.82% (active),-41.3% (active),34.1%,-44.5% (active),14.7%,28.3%,-11% (active),7.03% (active),59.3%,-54.6% (active)
COc1cc2c(cc1OCCCN1Cc3ccc(OCCCCC(=O)N4CCC(CCN5CCCC5)CC4)cc3C1)N=C(N)C21CCCC1,95.2%,4.85% (active),44%,87.1%,90.2%,85.8%,101%,54.7%,85.1%,58.2%
Cc1nc(N)sc1-c1ccnc(Nc2ccc(N3CCOCC3)cc2)n1,33.2%,59.1%,47.8%,29.5%,18.3%,28.5%,25.3%,25.6%,71.9%,36.8%
